Measured values as given in the supplement of paper PMC10646978.
± gives the standard deviation.

Assays:
Settings in all cases: modulator concentration 10 µM
[1] = system: RAW-Dual (murine macrophage reporter line); experiment: NF-kB reporter (SEAP) activity fold change vs agonist alone; higher = enhanced NF-kB activity
Method in brief: (§1)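 In 384-well plates holding 50 000 RAW-Dual murine macrophage reporter cells per well, compound at 10 μM final was pre-incubated for 1 hour at 37 °C, after which a PRR agonist was added overnight. Supernatant SEAP read with QUANTI-Blue at 620 nm absorbance reported NF-κB, and Lucia luciferase read with QUANTI-Luc luminescence reported IRF. Fold change values come from dividing each reporter signal by the mean of agonist-only control wells on the same plate, averaged over replicate plates with propagated errors.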

[2] = system: RAW-Dual (murine macrophage reporter line); experiment: IRF reporter (Lucia luciferase) activity fold change vs agonist alone; higher = enhanced IRF activity
Method in brief: as §1

[3] = system: RAW-Dual (murine macrophage reporter line); experiment: viability score (confluency relative to resting cells, overnight) (fraction); higher = more viable, active = viable (0.7 or more)
Method in brief: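 Overnight exposure to 10 μM final compound was carried out on RAW-Dual macrophages in 384-well plates. IncuCyte software generated two confluency masks over all wells imaged with IncuCyte. The viability score gives confluency in relation to resting cells. A compound met the cutoff if each mask exceeded 70% of resting cells.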

[4] = agonist: CpG ODN 1826 0.5 ug/mL

SMILES	NF-kB reporter [1, 4]	NF-kB reporter ([1]; agonist: LPS 0.1 ug/mL)	NF-kB reporter ([1]; agonist: MPLA […])	IRF reporter ([2]; agonist: 3'3'-cGAMP 10 ug/mL)	IRF reporter ([2]; agonist: LPS 0.1 ug/mL)	IRF reporter ([2]; agonist: MPLA […])	viability score [3]
NCC(O)(c1ccc(Cl)cc1)c1ccc(Cl)cc1	0.85 ± 0.14	1.12 ± 0.12	1.03 ± 0.11	1.01 ± 0.036	1.32 ± 0.25	1.41 ± 0.22	0.996 (active)
c1ccc(-n2nnnc2SCc2ccc3c(c2)OCO3)cc1	1.1 ± 0.096	1.22 ± 0.14	1.46 ± 0.096	0.785 ± 0.029	0.988 ± 0.11	1.13 ± 0.25	0.998 (active)
CC1CC(OC(=O)C(O)c2ccccc2)CC(C)(C)N1C (stereo unspecified) [Prestw-794]	1.07 ± 0.17	1.25 ± 0.12	1.02 ± 0.08	0.97 ± 0.027	1.09 ± 0.2	1.22 ± 0.15	1 (active)
Nc1ncn([C@@H]2O[C@H](CO)[C@@H](O)[C@H]2O)c(=O)n1	1.55 ± 0.066	0.569 ± 0.045	1.99 ± 0.16	0.549 ± 0.035	0.433 ± 0.049	0.502 ± 0.1	0.745 (active)
CCOc1ccccc1OCCCCOc1cccc(C)c1C	0.984 ± 0.1	1.03 ± 0.11	0.982 ± 0.061	1 ± 0.14	1.08 ± 0.13	1.1 ± 0.27	1 (active)
C[C@H](NC(=O)C(=O)Nc1ccccc1C(C)(C)C)C(=O)N[C@@H](CC(=O)O)C(=O)COc1c(F)c(F)cc(F)c1F	1.32 ± 0.33	0.434 ± 0.023	1.69 ± 0.12	0.51 ± 0.037	0.839 ± 0.14	1.07 ± 0.14	0.606 (inactive)
CC1CC(=O)C2=C(C1)OC(N)=C(C#N)C2c1ccc(Br)cc1 (stereo unspecified)	0.847 ± 0.088	0.91 ± 0.17	1 ± 0.056	0.782 ± 0.096	0.904 ± 0.04	0.731 ± 0.12	0.994 (active)
CC(=O)Nc1ccc2nc(NC(=O)c3ccco3)sc2c1	1.05 ± 0.083	1.03 ± 0.09	0.95 ± 0.072	0.827 ± 0.046	1.03 ± 0.069	0.744 ± 0.084	1 (active)
Br.COc1ccc2c3c1O[C@H]1C[C@@H](O)C=C[C@@]31CCN(C)C2	0.95 ± 0.071	1.03 ± 0.052	0.947 ± 0.024	0.912 ± 0.08	0.995 ± 0.042	1.11 ± 0.14	1.01 (active)
CC1=NN(C(=O)CCCc2ccccc2)C(O)(c2ccc(Cl)cc2)C1 (stereo unspecified)	0.923 ± 0.1	1 ± 0.13	1.02 ± 0.049	0.899 ± 0.2	1.1 ± 0.065	1.13 ± 0.15	0.999 (active)
N#Cc1c(N=Cc2ccc(Cl)cc2)sc2c1CCCC2	0.912 ± 0.16	1.01 ± 0.21	0.89 ± 0.068	0.915 ± 0.031	1.17 ± 0.21	1.21 ± 0.12	1 (active)
COc1ccc(-c2coc3cc(O)ccc3c2=O)cc1	0.956 ± 0.29	1.1 ± 0.1	0.992 ± 0.13	0.904 ± 0.034	1.06 ± 0.1	1.05 ± 0.17	1.01 (active)
O=C(NN=Cc1sc2ccccc2c1Cl)c1ccncc1	0.918 ± 0.08	1.02 ± 0.091	0.931 ± 0.058	0.808 ± 0.028	1.5 ± 0.14	1.14 ± 0.11	1.01 (active)
